Screening results: PubChem BioAssay, National Center for Advancing Translational Sciences (NCATS)
Pol iota inh: DNA polymerase iota (human) inhibition; Pol iota fluorescent replication assay, 10 min; Potency, µM (titrated, usually from 115 µM), for inactives: at the top dose activity, negative = inhibition, usual class: inhibitors; actives 1% (n = 390,000); AID 588590; also: potency is read from the fitted curve at half-maximal effect
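Fluorescent replication assay read twice, at 0 min and 10 min after adding 50 nM (final) substrate. Enzyme (10 nM) and compounds were first incubated 15 min at room temperature; enzyme-free buffer wells were negative controls.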
POLB inh: DNA polymerase beta (human) inhibition; Potency, µM (titrated, usually from 114 µM), for the others: top-dose activity change, negative = inhibition, actives largely listed as inhibitors; actives 1.3% (n = 340,000); Pol beta primer extension/strand displacement, fluorescence kinetic; P06746; also: potency is read from the fitted curve at half-maximal effect; % is scaled to controls: 0 for no effect and ±100 for the full control effect
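Preincubation: enzyme (10 nM) with compound, 15 min, RT. Reaction: substrate added to 50 nM final. Reads: 0 and 10 min. Analysis: normalized, Hill fit.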
PI4K2A block: blocks human PI4K2A kinase activity; purified PI4K2A, ADP-Glo luminescence, 1 h; stronger effect = lower value; activity change, negative = inhibition, % at 76.9 µM; actives 0.13% (n = 420,000); in the data active = activity change below about -50%; inconclusive = mostly about -30% to -49%;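 also: -100% = wells without enzyme as full effect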
Target sequence (Q9BTU6 whole entry, looked up): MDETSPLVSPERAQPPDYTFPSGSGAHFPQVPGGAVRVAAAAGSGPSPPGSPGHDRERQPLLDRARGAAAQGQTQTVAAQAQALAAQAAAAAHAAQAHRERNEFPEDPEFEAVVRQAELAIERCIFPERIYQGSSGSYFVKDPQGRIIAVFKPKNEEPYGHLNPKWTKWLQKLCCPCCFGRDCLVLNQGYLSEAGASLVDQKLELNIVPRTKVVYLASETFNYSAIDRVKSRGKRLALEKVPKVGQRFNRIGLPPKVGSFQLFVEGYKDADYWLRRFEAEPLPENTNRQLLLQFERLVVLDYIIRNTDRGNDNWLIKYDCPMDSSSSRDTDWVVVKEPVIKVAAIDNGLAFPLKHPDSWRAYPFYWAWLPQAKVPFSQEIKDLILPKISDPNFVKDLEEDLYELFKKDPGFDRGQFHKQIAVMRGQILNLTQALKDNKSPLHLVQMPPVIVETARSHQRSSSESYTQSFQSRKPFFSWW
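ADP-Glo luminescence measured ADP generated by PI4K2A enzyme (4 ug/mL before mixing) with 1.2 mM PI substrate (pre-mix) and 300 microM ATP (pre-mix). Tris pH7.5 buffer with MgCl2, Triton X-100; 1 h reaction at ambient temperature.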
PI5P4Ka inh: PI5P4K alpha (human) kinase inhibition; AID 652105; actives 1.2% (n = 330,000); PI5P4Kalpha enzyme, ADP-Glo luminescence, 60 min; stronger effect = lower value; max response, %; active = max response of -50% or lower; inconclusive = between -30% and -50%; inactive = -30% or higher; also: value at the top dose of about 77 µM; % is scaled to controls: 0 for no effect and ±100 for the full control effect
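Reactions run in 0.038 M HEPES pH 7.4, 0.28 mM EGTA, 0.1% CHAPS and 5% DMSO, with PI5P4Kalpha, substrate, compound and 5 microM ATP final, one hour at room temperature. Readout is ADP-Glo luminescence.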
Pol eta inh: blocks human DNA polymerase eta activity | actives 1.2% (n = 390,000) | Potency, µM (top dose mostly 114 µM), for the others: at the top dose activity change, negative = inhibition, hits mostly inhibitors | Q9Y253 | recombinant Pol eta, fluorescent DNA replication assay; also: potency is read from the fitted curve at half-maximal effect; % is scaled to controls: 0 for no effect and ±100 for the full control effect
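Pol eta at 10 nM preincubated with compounds 15 min at room temperature; reaction started with fluorescent substrate (50 nM final) and read kinetically at 0 and 10 min.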
POLK inh: inhibitors of human DNA polymerase kappa; purified Pol kappa, fluorescent DNA synthesis assay, 10 min; actives 0.53% (n = 400,000); Potency, µM (highest dose often 107 µM), without a hit: top-dose activity, negative = inhibition, most hits filed as inhibitors; AID 588579; Q9UBT6; also: potency is read from the fitted curve at half-maximal effect; % is scaled to controls: 0 for no effect and ±100 for the full control effect
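Readout: fluorescence, taken kinetically at 0 and 10 min. Conditions: 10 nM Pol kappa, 15 min RT compound preincubation, 50 nM substrate final. Controls: enzyme-free buffer wells.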
Numbers without * were called inactive; i = inactive; u = inconclusive; x = no result shown; ! = not active in a repeat; [ ] = remark or other dose. The list is not random: actives were taken first. Their share in the collection is about 2.8%. Unless noted, calls follow the shape of the dose curve; as a rule, active = well fitted inhibition curve with a large enough effect; inconclusive = small, poorly fitted or top-dose-only effect, or another doubt; inactive = no such curve, though single readings can be large or run the other way.

SMILES	Pol iota inh	POLB inh	PI4K2A block	PI5P4Ka inh	Pol eta inh	POLK inh
O=c1c2ccccc2nc(CSc2ncnc3nc[nH]c23)n1-c1ccccc1Cl	-16%	40µM*	-1	-21	-2%	-12%
C=CCN1C(=O)/C(=C/c2cc(C)n(-c3ccccn3)c2C)C(=O)NC1=S	-25%	50%	-2	u	u	-2%
COc1cc(C[C@@H](C)N)c(OC)cc1C	x	x	i	x	x	x
CCCc1cc(=O)oc2cc(OCc3ccc(C(=O)O)o3)ccc12	113%	71µM*	-5	-8	u	-16%
CCOP(=S)(OCC)O/N=C(\C#N)c1ccccc1Cl	x	x	x	x	x	-4%[60.1 µM]
Cc1cc(O)c2c(c1)C(=O)[C@@]13C(=C2O)C(=O)[C@H]2C(O)[C@@H]1[C@H]1C(O)[C@@H]3C(=O)C3=C(O)c4c(O)cc(C)cc4C(=O)[C@@]312 (stereo partly specified)	x	x	-76*	x	x	x
CCOC(=O)c1ccc(N2C(=O)c3n[nH]c(-c4cccs4)c3C2c2ccc(OC)cc2OC)cc1 (stereo unspecified)	41%	2%	-4	x	-16%	-15%
COC1C(OC(=O)c2ccc(C)[nH]2)C(O)C(Oc2ccc3c(O)c(NC(=O)c4ccc(O)c(CC=C(C)C)c4)c(=O)oc3c2Cl)OC1(C)C (stereo unspecified)	-22%	45µM*	0	u	u	-17%
NCC(O)c1cc(O)c(O)cc1F (stereo unspecified)	28µM*	-12%[57.1 µM]	-9	0	-11%	u
CC(=O)O[C@H]1CCC2C3CCC4=CC(=O)CCC4=C3C=C[C@@]21C (stereo partly specified)	28µM*	5%	-14	-6	-23%	-14%
CCc1ccc(N2NC(=O)/C(=C/C=C/c3ccco3)C2=O)cc1	18µM*	u	-6	u	u	u
O=C(CBr)Nc1ccc(Cl)cc1C(=O)c1ccccc1F	x	x	-2	x	x	x
COC(=O)C1=C(c2ccc(F)cc2OCc2ccccc2)C[C@@H]2CC[C@H]1N2C(=O)NCc1ccco1	u	x	-1	-22	45µM*	u
COc1cc(C=C(C#N)C#N)cc(O)c1O	u	-11%[57.1 µM]	x	x	11µM*	x
C=CCN1CC[C@@]23c4c5ccc(O)c4O[C@H]2/C(=N\N=C2/CC[C@@]4(O)[C@H]6Cc7ccc(O)c8c7[C@@]4(CCN6CC=C)[C@@H]2O8)CC[C@]3(O)[C@@H]1C5	x	x	x	x	x	-11%[19.4 µM]
C#CC(O)(C=CCl)CC (stereo unspecified)	x	x	-1	x	x	x
CC(=O)Nc1cc(Cl)c(N=Cc2ccc(O)cc2O)cc1Cl	u	10µM*	-11	u	79µM*	-8%[60.1 µM]
O=[N+]([O-])c1ccc(N2CCCCC2)c2ncccc12	95%	13%	-3	0	-7%	-3%
ClC1=C(Cl)C(Cl)=C(Cl)C1=C/C=C/c1ccccc1	45µM*	u	-9	-18	u	u
O=C(CN1C(=O)S/C(=C\C=C\c2ccccc2)C1=O)Nc1ccccc1C(=O)O	u	-7%	-5	-67*	35µM*	4%
S=c1[nH]nc(-c2ccco2)n1Cc1ccccc1	21%	32µM*	1	4	-8%	-1%
CCOC(=O)COc1ccc(/C=C2\C(=O)NC(=S)N(c3ccc(OC)cc3)C2=O)cc1OC	-12%	-21%	-5	-56*	-9%	7%
COC(=O)COc1ccc(/C=C2\C(=O)NC(=S)N(c3ccc(C)cc3)C2=O)cc1OC	u	-3%	-3	-54*	-11%	8%[60.1 µM]
Cc1ccc(N2C(=O)NC(=O)/C(=C\c3cnc(-c4ccccc4)nc3)C2=O)cc1	-3%	3%	-13	u	-7%	-7%
CCCN(CCC)[C@@H]1CCc2c(OC)cccc2[C@@H]1C	x	x	x	x	x	4%[19.4 µM]
SMILES	Pol iota inh	POLB inh	PI4K2A block	PI5P4Ka inh	Pol eta inh	POLK inh
O=C(O[C@@H]1Cc2c(O)cc(O)cc2O[C@@H]1c1cc(O)c(O)c(O)c1)c1cc(O)c(O)c(O)c1	x	0.45µM*	x	x	x	x
O=[N+]([O-])C(Br)(CO)CO	x	x	x	x	x	1%[60.1 µM]
COc1ccc(C[C@@H]2c3cc(O)c(OC)cc3CCN2C)cc1O	64%	5%	1	-2	-14%	-17%
COP(=O)(c1ccc(N(C)C)cc1)C(O)c1ccccc1 (stereo unspecified)	67%	-3%	3	-7	-8%	3%
O=c1c(C2CC(c3ccc(-c4ccc(Br)cc4)cc3)Cc3ccccc32)c(O)sc2ccccc12 (stereo unspecified)	x	x	-7	x	x	x
CCO[C@H]1O[C@@H]2OC3(C)CC[C@H]4[C@H](C)CC[C@@H]([C@H]1C)[C@@]24OO3	x	x	2	x	x	x
Cn1c(O)c(/C=C/C=Nc2ccccc2)c(=O)n(C)c1=S	79µM*	25µM*	-3	-30	u	u
CN(C)CCc1c[nH]c2ccccc12	x	x	i	x	x	x
CCCCn1c(=O)c(C=Nc2ccc(Cl)cc2)c(O)n(Cc2ccco2)c1=O	42%	-2%	-22	-4	-25%	-6%
CC/C(=C\C=C\[C@@H]1C=C[C@@H]2CCC[C@H]2[C@@H]1C(=O)c1ccc[nH]1)[C@@H]1O[C@@H]([C@@H](C)C(=O)O)CC[C@@H]1C	u	u	-4	-30	89µM*	u
CC[C@]1(O)CC(O[C@@H]2CC(N(C)C)C(O)C(C)O2)c2c(cc3c(c2O)C(=O)c2c(O)cccc2C3=O)C1C(=O)OC (stereo partly specified)	x	x	x	x	x	6.3µM*
Cc1c2ccncc2c(C)c2c1[nH]c1ccccc12	14µM*!	4µM*	3	-6	u	u
O=C1NC(=O)C(=C/C=C/c2coc3ccc(Br)cc3c2=O)C(=O)N1	x	1.6µM*	x	x	x	x
CC1=NN(c2ccccc2)C(=O)C1/C=C1/C(=O)NC(=O)N(c2cccc(C)c2)C1=O (stereo unspecified)	x	19%	x	x	x	x
O=C(NC1(C(F)(F)F)Oc2ccc(Cl)cc2O1)N1CCC2(CC1)OCCO2 (stereo unspecified)	13%	14µM*	-1	-2	-14%	0%
O=c1[nH]c(=O)n(C2CCCCCC2)c(O)c1C=NCc1cccnc1	-22%[58.9 µM]	-1%	0	-3	-12%	-4%
C[C@]12CC[C@@H]3c4ccc(O)cc4C[C@@H](CCCCCCCCCS(=O)CCCC(F)(F)C(F)(F)F)[C@H]3[C@@H]1CC[C@@H]2O (stereo partly specified)	x	x	-1	x	x	-8%[60.1 µM]
CCCCCCCC/C=C\CCCCCCCC(=O)OC[C@@H](COP(O)(O)=S)OC	x	x	x	x	x	17µM*
COc1ccc2c(c1OC)C(=O)OC2c1c(O)n(C2CCCCC2)c(=O)[nH]c1=O (stereo unspecified)	25µM*	17%	-15	-18	-10%	-22%
CC(C)c1cc2c(c(O)c1O)[C@@]1(C(=O)O)CCCC(C)(C)[C@@H]1CC2	x	x	x	x	x	-10%[60.1 µM]
